Records with an inconclusive call do not appear. Active and inactive are the calls of the source. Calls follow the shape of the dose curve; as a rule, active = well fitted cell-killing curve with a large enough effect; inconclusive = small, poorly fitted or top-dose-only effect, or effect the other way; inactive = flat fitted curve, though single readings scatter.
Test system: OV90
Experiment: Primary qHTS to identify gynecologic anti-cancer compounds using libraries of approved drugs and bioactive compounds (AID 1345084); also: nearly all actives have a fitted effect of over 55% in size
Conditions: Gynecologic cancer cell panel viability, ATPlite luminescence, 48 h; series mostly up to 57.5 µM; activity change, negative = cytotoxicity: at the top concentration
Method in brief: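 Cells, 1,000 per well, plated 16 h, then exposed 48 h at 37 C to compounds. Viability by ATPlite luminescence after 15 min at room temperature.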
% is scaled to controls: 0 for no effect and ±100 for the full control effect.

SMILES | Potency | activity change, negative = cytotoxicity
CCNC(=O)CC1N=C(c2ccc(Cl)cc2)c2cc(OC)ccc2-n2c(C)nnc21 (configuration not stated) | inactive | –
Cc1ccccc1-n1c(Cn2cnc3c(N)ncnc32)nc2cccc(C)c2c1=O | – | 8.78% (inactive)
Cc1ccc(Cl)c(O)c1 | – | 1.49% (inactive)
CCN(CC)C(=O)c1ccc(C2=CC3(CCNCC3)Oc3cccc(O)c32)cc1 | – | -0.211% (inactive)
CS(=O)(=O)c1ccc(C(=O)C2C(=O)CCCC2=O)c([N+](=O)[O-])c1 | – | -1.74% [at 116 µM] (inactive)
CN[C@@H](C)[C@H](O)c1ccccc1 | – | 14.6% (inactive)
COC(=O)c1cncn1C(C)c1ccccc1 (configuration not stated) | – | 1.05% (inactive)
CC1=C(C(=O)O)N2C(=O)[C@@H](N)[C@H]2SC1 | – | 1.82% [at 25.3 µM] (inactive)
O=C(Oc1ccc([N+](=O)[O-])cc1)N1CCN(Cc2cccc(Oc3ccccc3)c2)CC1 | – | -2.06% (inactive)
COC1=C[C@@H]2[C@@H]3Cc4ccc(OC)c(O)c4[C@]2(CCN3C)CC1=O | – | -0.203% (inactive)
O=C(O)CNC(=O)c1c(O)c2ccccc2n(Cc2ccccc2)c1=O | – | 7.69% (inactive)
CC(O)CN1CCN(CC(=O)[O-])CCN(CC(=O)[O-])CCN(CC(=O)[O-])CC1.[Gd+3] (configuration not stated) | – | 0.436% (inactive)
CN1CCN(c2ccc([N+](=O)[O-])c3no[n+]([O-])c23)CC1 | – | 2.86% (inactive)
COc1ccc(N(C(=O)Oc2c(C)cccc2C)c2ccnc(Nc3ccc(N4CCN(C)CC4)cc3)n2)c(OC)c1 | – | 2.28% (inactive)
O=C(O)COc1ccccc1 | – | -1.59% (inactive)
C1CCC(NC2CCCCC2)CC1 | – | 1.7% (inactive)
O=C(N[C@H]1CN2CCC1CC2)c1ccc(Cl)cc1 | – | 2.92% (inactive)
Cc1c(C(=O)Nc2cccc(C(F)(F)F)c2)cc(-c2ccccc2)n1CCCN1CCOCC1 | – | 0.314% (inactive)
CC(=O)NCCc1c[nH]c2ccccc12 | – | -2.32% (inactive)

SMILES | Potency | activity change, negative = cytotoxicity
O=C(O)COc1nc(Cl)c(Cl)cc1Cl | – | 11.7% [at 116 µM] (inactive)
C=CC(=O)NCNC(=O)C=C | – | -8.49% [at 116 µM] (inactive)
O=C1C(I)=CC(=C(c2cc(I)c(O)c(I)c2)c2ccccc2C(=O)O)C=C1I | – | 5.31% (inactive)
CCc1c(C(=O)C(N)=O)c2c(OCC(=O)O)cccc2n1Cc1ccccc1 | – | 5.73% (inactive)
O=C1C=CC[C@@H]2[C@H]3CCCN4CCC[C@@H](CN12)[C@@H]34 | – | 6.01% (inactive)
O=C(Oc1ccc([N+](=O)[O-])cc1)N1CCC(C(O)(c2ccc3c(c2)OCO3)c2ccc3c(c2)OCO3)CC1 | – | 8.51% (inactive)
O=C(NCC1CCOCC1)c1cnc(Nc2ccc(Cl)cc2Cl)nc1C(F)(F)F | – | -7.86% (inactive)
Cc1ccccc1-n1c(Cn2ncc3c(N)ncnc32)nc2cccc(C)c2c1=O | – | 5.88% (inactive)
O=C(O)c1cc(Oc2ccc(C(F)(F)F)cc2Cl)ccc1[N+](=O)[O-] | – | 4.86% (inactive)
Oc1ccc2c3c1O[C@H]1[C@@H](O)C=C[C@H]4[C@@H](C2)NCC[C@@]341 | – | 0.395% [at 116 µM] (inactive)
CC(C)NCC(O)c1ccc([N+](=O)[O-])cc1 (configuration not stated) | – | 18.4% (inactive)
CC[N+]1(CCOC(=O)C(O)(c2ccccc2)c2ccccc2)CCCCC1 | – | 34.3% (inactive)
CCOC(=O)Nc1ccc(NCc2ccc(F)cc2)cc1N | – | 12.3% (inactive)
CCO/N=C(\CC)C1=C(O)CC(c2c(C)cc(C)cc2C)CC1=O (configuration not stated) | – | 4.39% [at 116 µM] (inactive)
S=C(NC1CCCCC1)N1CCC(c2cnc[nH]2)CC1 | – | 12.7% (inactive)
CC(=O)N(C)c1cccc(-c2ccnc3c(C(=O)c4cccs4)cnn23)c1 | – | 0.215% (inactive)
O=S(=O)(O)C(F)(F)C(F)(F)C(F)(F)C(F)(F)C(F)(F)C(F)(F)C(F)(F)C(F)(F)F | – | 13.5% [at 116 µM] (inactive)
O=S(=O)(O)C(F)(F)C(F)(F)C(F)(F)C(F)(F)F | – | 18.2% [at 116 µM] (inactive)
